Where “and” joins values, the source holds several entries; their conditions need not be identical. Equal entries are not always repeated. Inconclusive results are not listed. Calls of active or inactive are those of the source. The call rests on the fitted dose curve.
Experiment: qHTS Assay for Lipid Storage Modulators (AID 1519); on activity change, negative = inhibition: on the % scale 0 is the no-effect control and ±100 the full control effect
Conditions: Drosophila S3 cells, BODIPY lipid droplet/cell ratio, laser cytometry, cells loaded with oleic acid; for activity change, negative = inhibition: at 57.5 µM (top of the series)
Excerpt: NIH Molecular Libraries Probe Production Centers Network [MLPCN]
NIH Chemical Genomics Center [NCGC]
Assay Submitter (PI): Beller, Mathias; Max-Planck-Institut fur Biophysikalische Chemie
NCGC Assay Overview: Storing lipids as a reservoir for energy or the anabolism of elementary metabolites is a common feature of probably all cells and is conserved from bacteria to humans. The universal cellular lipid storage organelle is the so-called lipid storage droplet (LD). Although ubiquitous, LDs share a simple structure composed of a hydrophobic core that harbors the storage lipids, which is shielded by a droplet-specific phospholipid monolayer to which proteins are attached. The current model of LD biogenesis involves an incorporation of the lipid core into the membrane leaflets of the endoplasmic reticulum (ER) followed by a subsequent budding-like maturation of a LD, which ultimately pinches off. Once released, LD volume can increase by localized lipogenesis or fusion of existing droplets. Storage lipids are re-mobilized enzymatically by lipase activity. Lipase regulation in the adipocyte is heavily studied and involves multiple components including catecholamine signaling, the LD-associated proteins Perilipin and comparative gene identification-58 (CGI-58) and at least two lipases named hormone sensitive lipase (HSL) and adipocyte triglyceride lipase (ATGL). LD regulation outside of the adipocyte is poorly understood and only few components are known. However, there is an urgent need to learn more about ectopic fat depots as mislocalized storage of lipids, for example in the liver or muscle, is an eminent health problem associated with insulin resistance or the metabolic syndrome. We developed a laser-scanning cytometer assay to enable 1,536-well screening and combined the results of the small molecules screen with an RNAi database based on lipid storage.
NCGC Assay Protocol Summary:
We dispensed 4 uL of cells at 1.25 x 10^6 cells/mL into LoBase Aurora COC 1,536-well plates (black walled, clear bottom) with a bottle-valve solenoid-based dispenser (Aurora) to obtain 5,000 cells/well. Triacsin C (Sigma-Aldrich T-4540), an inhibitor of long-chain fatty acyl CoA synthetase that blocks synthesis of triglycerides, was used as a positive control for lipid under-storage. A total of 23 nL of compound solution of different concentrations were transferred to the assay plates using a Kalypsys pin tool equipped with a 1,536-pin array containing 10-nL slotted pins (FP1S10, 0.457-mm diameter, 50.8 mm long; V&P Scientific). One microliter of oleic acid (400 uM) was added, and the plate was lidded with stainless steel rubber gasket lined lids containing pinholes. […] Fluorescence was detected by excitation of the fluorophores with a 488-nm laser on an Acumen Explorer (TTP Lab Tech). The total intensity in channel 1 (500-530 nm) reflected lipid droplet accumulation. […] The ratio of the total intensity in PMT channel 1 over total intensity of channel 3 was also calculated. Percent activity was computed relative to an internal control (100% inhibited lipid droplet deposition due to the presence of 20 uM Triacsin C), which was added to 32 wells/plate.

[1] = measured here: cell count channel max response
[2] = measured here: lipid channel max response

CC(=O)c1c(O)c(C)c(O)c(Cc2c(O)c3c(c(C(=O)/C=C/c4ccccc4)c2O)OC(C)(C)C=C3)c1O
activity change, negative = inhibition: 1.99% (inactive) | max response [1]: 24.5% | max response [2]: 25.8%

CN1C2CCC1CC(OC(c1ccccc1)c1ccc(Cl)cc1)C2 (configuration not stated)
activity change, negative = inhibition: 0.923% (inactive) | max response [1]: -27.9% | max response [2]: -25.4%

N[C@@H](Cn1oc(=O)[nH]c1=O)C(=O)O
activity change, negative = inhibition: 3.82% (inactive) | max response [1]: 22.6% | max response [2]: 26.9%

NNC(=O)c1ccc(O)cc1
activity change, negative = inhibition: 0.0246% (inactive) | max response [1]: -17.6% | max response [2]: -15.4%

OCc1cnc[nH]1
activity change, negative = inhibition: 1.18% (inactive) | max response [1]: 7.21% | max response [2]: 9.78%

CN(C(=O)Cc1ccc(Cl)c(Cl)c1)C(CN1CCCC1)c1cccc(OCC(=O)O)c1 (configuration not stated)
activity change, negative = inhibition: 2.91% (inactive) | max response [1]: 8.86% | max response [2]: 13%

O=[N+]([O-])c1cc(O)c(O)c([N+](=O)[O-])c1
activity change, negative = inhibition: 9.72% (inactive) and 0.381% (inactive) | max response [1]: 15.9% and 33.6% | max response [2]: 26.8% and 29.7%

O=C1C=CC(=O)C=C1
activity change, negative = inhibition: 0.0539% (inactive) | max response [1]: -25.7% | max response [2]: -24.4%

NC(=O)c1ccc(OCC(O)CN2CC=C(c3ccc(F)cc3)CC2)cc1 (configuration not stated)
activity change, negative = inhibition: -3.69% (inactive) | max response [1]: -43.3% | max response [2]: -42.5%

C[N+](C)(C)CC#CCOC(=O)Nc1cccc(Cl)c1
activity change, negative = inhibition: -0.494% (inactive) | max response [1]: -7.08% | max response [2]: -8.94%

NNC(N)=O
activity change, negative = inhibition: 1.16% (inactive) | max response [1]: -7.78% | max response [2]: -7.06%

Cc1cc(C)cc(C(=O)OC2C[C@H]3CC[C@@H](C2)N3C)c1 (some centres not stated)
activity change, negative = inhibition: 3% (inactive) | max response [1]: -0.988% | max response [2]: 4.22%

C[C@H](N)CN1CCc2ccc(Br)cc21
activity change, negative = inhibition: 0.866% (inactive) | max response [1]: -15.5% | max response [2]: -16.4%

C[N+](C)(C)CC#CCN1CCCC1=O
activity change, negative = inhibition: 1.94% (inactive) | max response [1]: 5.23% | max response [2]: 8.27%
